Measured values published in PubChem BioAssay (NCI).
Several values for one entry are separate records, joined by “and”; a condition that tells them apart may be missing. Equal entries are not always repeated. This is part of a sample that, as a whole, favours compounds with a hit. Of some 83,000 tested, about 20% had one in any assay.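 Note: values are percent growth. 100 is the growth of untreated cells, values between 100 and 0 indicate rising inhibition; between -100 and 0 indicates cell death.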 Unmarked numbers belong to inactive results. Activity calls are given as the source filed them. How the source made its calls: active means growth percent below 10; inactive means the rest.

Tested on: MDA-MB-468 breast
Experiment: NCI-60 one-dose screen, 48 h (100 = growth as untreated, 0 = no growth, -100 = all killed)
Details: 10 µM unless noted

First: COc1cc2ncn3c(=O)c4c5c(sc4nc3c2cc1OC)CCCC5
Second: COc1cccc(CCN2C(=O)CCC3=C2CCC3=O)c1
The growth of the first is lower: 101% for the first, 103% for the second.

Compared with `O=C1c2cc(Cl)ccc2-c2c(O)cc(Cl)cc21`, `O=C(/C=C/c1cc(Cl)ccc1Cl)Nc1ncc(Cc2ccc(Cl)cc2)s1` is lower in growth: 48.6% for the first, 23.8% for the second.

Going from `COc1ccc(NC(=O)/C(=C/N2C(=O)/C(=C/c3ccc(OC)c(OC)c3)NC2=S)C(C)=O)cc1` to `CC(=O)c1ccc(NC(=O)Nc2ccc(S(=O)(=O)Nc3ccc(Cl)nn3)cc2)cc1`, the growth rises from 40.1% to 107%.

First: CC(CO)(CO)C(=O)O
Second: CC(C)=CC(=O)OC(=O)C=C(C)C
The growth of the first is higher: 99.9% for the first, 92.9% for the second.

Going from `Nc1ncnc2c1C(c1ccccc1)c1ccc3ccccc3c1O2` (stereo not given) to `O=C(Nc1ccc2[nH]c3ccccc3c2c1)c1ccccc1Cl`, the growth falls from 86.5% to 44.8%.

First: CNC(=O)c1ccccc1Sc1ccc2c(/C=C/c3ccccn3)n[nH]c2c1
Second: O=C(/C=C/Nc1ccc(S(=O)(=O)Nc2ncccn2)cc1)c1ccc(N=Cc2c(O)[nH]c3ccccc23)cc1
The growth of the first is lower: 28% for the first, 109% for the second.

Going from `CN1CCN(c2ccc(C(=O)/C=C/c3ccc(Cl)c(C(F)(F)F)c3)cc2)CC1` to `CC(=O)c1nc2ccccc2n1CC(=O)c1cccc(Cl)c1`, the growth rises from 18.4% to 32.7%.

Going from `O=C(CCCCCCN1CC(=O)N2[C@@H](c3cccc(Cl)c3)c3[nH]c4ccccc4c3C[C@H]2C1=O)NO` to `O=C(/C=C1\C=CN(CCCCCCF)c2ccccc21)n1ccc2ccccc21`, the growth rises from 47.2% to 84.9%.

Compared with `CC(C)(C)c1cc(NC(=O)Nc2ccc(-c3cn4c5c(sc4n3)CCc3c[nH]cc3-5)cc2)no1`, `COc1cccc(-c2nc3sccn3c2-c2ccnc(NCCNS(=O)(=O)c3cccc(Cl)c3)c2)c1` is higher in growth: 22.6% for the first, 42.4% for the second.

First: [2H]c1nc(Nc2ncc(F)c(-c3cc(F)c4nc(C)n(C(C)C)c4c3)n2)c([2H])c([2H])c1CN1CCN(C([2H])([2H])C([2H])([2H])[2H])CC1
Second: Cc1occc1-c1nc2s/c(=C\c3cn(-c4ccccc4)nc3-c3ccccc3)c(=O)n2n1
The growth of the first is higher: 103% for the first, 89.8% for the second.

Compared with `N#Cc1c(-c2ccc(F)cc2)c(C#N)c2c(C#N)c(N)nn2c1N`, `N#C/C(=C1\SC(=O)CN1c1ccccc1)c1nc2ccccc2s1` is higher in growth: 83.5% for the first, 115% for the second.

Compared with `CSc1nn(-c2ccccc2)c2ncnc(Oc3ccc(C)cc3)c12`, `Cc1cc(=O)n(C(=O)Nc2ccccc2Cl)c2cc(O)ccc12` is higher in growth: 93.2% for the first, 104% for the second.

Going from `C#CCN(CCCOc1ccc(Cl)cc1Cl)CCCSC(=O)CCCCCN1/C(=C\C=C2/CCCC(/C=C/C3=[N+](CCCCCC(=O)[O-])c4ccccc4C3(C)C)=C2Cl)C(C)(C)c2ccccc21` to `O=C(Nc1cccc(Cl)c1)OCC(COC(=O)Nc1cccc(Cl)c1)(COC(=O)Nc1cccc(Cl)c1)[N+](=O)[O-]`, the growth rises from 12.8% to 16.5%.

First: O=C1c2ccccc2C(=O)c2c1ccc1[nH]c(-c3cccs3)nc21
Second: c1ccc(C(NC2CC3CCC2C3)c2ccccc2)cc1 (stereo not given)
The growth of the first is higher: 99.6% for the first, 96.8% for the second.

`Cc1[nH]nc(C(N)=O)c1[N+](=O)[O-]` was tested, and the growth was 85.5%.

In the case of `COc1cc(NCCN(CC(C)C)C2CCCC2)c2ncccc2c1`, the growth is reported as -13.9% (active).
With `CN1CCN(CCCNC(=O)c2c3c(n4ccccc24)C(=O)c2ncccc2C3=O)CC1` the growth was -59.9% (active).
For `Nc1nc2c(c3ncccc13)C(c1ccc(Cl)c(Cl)c1)Cc1ncccc1-2` (stereo not given), the growth was -6.48% (active).
For `COc1ccc(-c2nc(/C=N/Nc3cc(C)nc4ccc(Cl)cc34)c(C)o2)cc1`, the growth was -73.7% (active).
`CCC(C)N(CCNc1cc(OC)cc2cccnc12)CCC(C)C` (stereo not given) was tested, and the growth was -24.8% (active).
With `Cc1cc(Nc2ncc(Cl)c(Nc3ccccc3S(=O)(=O)C(C)C)n2)c(OC(C)C)cc1C1CCNCC1` the growth was -78.1% (active).
For `COc1cc(-c2nc(-c3ccccc3)[nH]c2-c2ccnc(NCCCNS(=O)(=O)c3ccc(C(F)(F)F)cc3)n2)ccc1Cl`, the growth was 14% and 41.9%.
`CSc1ccc2c(c1)N(CCC1CCCCN1C)c1ccccc1S2` (stereo not given) was tested, and the growth was -10.2% (active).
In the case of `C[C@@H](c1ccc2c(c1)[nH]c1ccc(Cl)cc12)c1nc2ccccc2[nH]1`, the growth is reported as -3.2% (active).
In the case of `O=C1c2cc3c(cc2-c2c1c1ccc(F)cc1c(=O)n2C[C@H](O)[C@@H](O)[C@H](O)CO)OCO3`, the growth is reported as -45.2% (active).
`O=C(Nc1cccc(-n2ccc3c(NC(=O)c4ccccc4)nccc32)c1)c1ccc(N2CCOCC2)c(C(F)(F)F)c1` was tested, and the growth was -2.66% (active).
